From PubChem BioAssay AID1347418 (Sanford-Burnham Center for Chemical Genomics, 2020) come the findings set out here.

Molecules are shown by their SMILES. Hit rate of the full screen: of about 1,300 compounds, about 750 (58%) were called active. The list shows a part of the results.

The target of the assay is Sulfhydryl oxidase 1 (Homo sapiens) (UniProt O00391). The experiment in a line: inhibition of human sulfhydryl oxidase QSOX1 – biochemical, ROS-Glo H2O2 luminescence, HTS, primary screen (AID 1347418). The following applies: recombinant QSOX1, ROS-Glo H2O2 luminescence; at 12.5 µM; active compounds read high; active = any value above zero.
Sulfhydryl oxidase 1 (Homo sapiens), sequence (O00391 whole entry, looked up): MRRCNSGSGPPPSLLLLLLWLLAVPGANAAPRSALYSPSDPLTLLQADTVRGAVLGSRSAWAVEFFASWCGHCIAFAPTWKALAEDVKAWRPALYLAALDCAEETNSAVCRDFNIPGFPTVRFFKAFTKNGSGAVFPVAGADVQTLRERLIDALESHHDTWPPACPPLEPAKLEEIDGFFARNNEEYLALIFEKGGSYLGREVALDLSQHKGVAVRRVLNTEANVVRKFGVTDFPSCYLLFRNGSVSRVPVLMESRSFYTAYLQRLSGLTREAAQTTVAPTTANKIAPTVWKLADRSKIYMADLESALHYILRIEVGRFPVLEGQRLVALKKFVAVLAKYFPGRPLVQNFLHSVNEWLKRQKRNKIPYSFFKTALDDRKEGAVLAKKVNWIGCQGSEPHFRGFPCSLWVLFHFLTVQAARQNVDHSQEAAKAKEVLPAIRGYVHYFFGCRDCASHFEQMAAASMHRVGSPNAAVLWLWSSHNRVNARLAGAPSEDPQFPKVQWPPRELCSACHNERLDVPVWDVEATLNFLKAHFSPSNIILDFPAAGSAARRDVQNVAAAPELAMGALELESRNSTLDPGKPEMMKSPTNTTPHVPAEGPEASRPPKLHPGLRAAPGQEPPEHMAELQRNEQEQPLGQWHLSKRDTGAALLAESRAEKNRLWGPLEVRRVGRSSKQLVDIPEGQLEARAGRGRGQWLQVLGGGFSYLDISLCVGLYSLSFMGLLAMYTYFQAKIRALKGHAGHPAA
For the molecule `CCCN(CC1CC1)c1nc(C)nc(Nc2c(Cl)cc(Cl)cc2Cl)c1Cl`, the inhibition was 0.1% (active). On to `NC(=O)CNCCC(c1ccccc1)c1ccccc1`, for which the inhibition is 2.2% (active). With `C=CCc1ccccc1OCC(O)CNC(C)C` (centres undefined), the inhibition is 6.4% (active).

As to `NC(N)=N[C@@H](CCC(=O)O)C(=O)O`, the inhibition was 0.9% (active).

Take `COc1ccccc1N1CCN(CCCCNC(=O)c2ccc3ccccc3c2)CC1`: the inhibition was 12.2% (active). With `NC[C@H](O)c1ccc(O)c(O)c1` the figure was 9.5% (active); with `N=C(N)SCCN`, 6.4% (active). As to `CCCn1c(=O)[nH]c(=O)c2[nH]cnc21`, the inhibition is -1.8% (inactive).

Take `CC(C)NCC(O)COc1ccc(COCCOC(C)C)cc1` (centres undefined): the inhibition was 3.9% (active).

`C[C@H](Cc1ccccc1)Nc1ncnc2c1ncn2[C@@H]1O[C@H](CO)[C@H](O)C1O` (some centres undefined): the inhibition was 1.4% (active). With `CCn1ccnc1CC1COc2ccccc2O1` (centres undefined) the figure was 0.9% (active). In the case of `Nc1ccn([C@@H]2O[C@H](CO)[C@@H](O)C2O)c(=O)n1` (some centres undefined) it was 6% (active); in that of `O=c1c2ccccc2nc2n1CCc1c-2[nH]c2ccccc12`, 5% (active).

For the molecule `C[C@](N)(Cc1ccc(O)cc1)C(=O)O`, the inhibition is -2.7% (inactive). In the case of `[Li+]` it was 0% (inactive); in that of `Nc1ncnc2n[nH]c(Nc3ccc(F)cc3)c12`, 19.7% (active); in that of `C[C@]12CC[C@@H]3c4ccc(O)cc4CC[C@H]3[C@@H]1CCC2=O`, -1.6% (inactive). In the case of `NCCCC(N)(C(=O)O)C(F)F` (centres undefined) it was -2.3% (inactive).

With `C1CCc2nnnn2CC1`, the inhibition is -0.2% (inactive). In the case of `CN(C)CCC=C1c2ccccc2C=Cc2ccccc21` it was 1% (active); in that of `O=C1N=C(O)C(c2ccccc2)(c2ccccc2)N1`, -3.8% (inactive). In the case of `CCN(CC)CCOCCOC(=O)C1(c2ccccc2)CCCC1` it was 6.3% (active); in that of `CC(C(O)c1ccc(O)cc1)N1CCC(Cc2ccccc2)CC1` (centres undefined), 7.3% (active); in that of `Cn1ncc(S(=O)(=O)Cc2ccccc2)c(Br)c1=O`, -5.4% (inactive). For the molecule `O=C(O)c1ccccc1Nc1ccccc1`, the inhibition was 42.7% (active). In the case of `Nc1nc(OCC2CCCCC2)c2[nH]cnc2n1` it was 0% (inactive); in that of `Oc1ccc(C2CNCc3sccc32)cc1O` (centres undefined), 15.7% (active). Take `O=C(O)/C=C/c1ccc(O)c(O)c1`: the inhibition was 9.6% (active). In the case of `COc1ccc(NC=O)c(C(=O)CCNC(C)=O)c1` it was -0.8% (inactive); in that of `CCSC(=N)N`, 0.7% (active); in that of `Oc1ccc2ccccc2c1SSc1c(O)ccc2ccccc12`, 34.9% (active). With `NCCS(=O)O` the figure was -0.7% (inactive).

`COc1cc(SC)ccc1C(=O)N1CCC(Cc2ccccc2)CC1`: the inhibition was 1.4% (active). In the case of `OCCN1CCN(CCCN2c3ccccc3Sc3ccc(Cl)cc32)CC1` it was 45.4% (active); in that of `Nc1nc(N)c2nc(CNc3ccc(C(=O)NC(CCC(=O)O)C(=O)O)cc3)cnc2n1` (centres undefined), 0.7% (active). With `N#C/C(=C\c1ccc(O)c(O)c1)C(=O)NCCCNC(=O)/C(C#N)=C/c1ccc(O)c(O)c1` the figure was 25% (active); with `NCCc1cnc[nH]1`, -5% (inactive). With `CNCCC(Oc1ccccc1OC)c1ccccc1` (centres undefined) the figure was -2.5% (inactive).

In the case of `O=C(O)C1CCCN(CCC=C(c2ccccc2)c2ccccc2)C1` (centres undefined), the inhibition was -3.9% (inactive). In the case of `O=C1c2ccccc2-c2n[nH]c3cccc1c23` it was 12.7% (active); in that of `O=[N+]([O-])c1cccc2c(Br)[nH]nc12`, 5.3% (active). For `NC(=O)N1c2ccccc2C=Cc2ccccc21`, the inhibition was -1.4% (inactive). In the case of `N[C@@H](Cc1cnc[nH]1)C(=O)O` it was 1.5% (active). With `CCN1CCCC1CNC(=O)c1cc(S(=O)(=O)CC)c(N)cc1OC` (centres undefined) the figure was -1% (inactive); with `O=c1ccn([C@@H]2O[C@H](COP(=O)(O)OP(=O)(O)O)[C@@H](O)[C@H]2O)c(=O)[nH]1`, -4.1% (inactive).

Turning to `CCC1(O)CC2CN(CCc3c([nH]c4ccccc34)[C@@](C(=O)OC)(c3cc4c(cc3OC)N(C=O)C3[C@]45CCN4CC=C[C@@](CC)([C@@H](OC(C)=O)[C@]3(O)C(=O)OC)[C@H]45)C2)C1` (some centres undefined), the inhibition is -0.2% (inactive). Regarding `CCc1ccc(/C=C2/SC(=S)NC2=O)cc1`, the inhibition is -3% (inactive).

As to `O=c1[nH]ccc2c(O)cccc12`, the inhibition is 4.1% (active).

For the molecule `Cc1nc2ccccn2c(=O)c1CCN1CCC(C(=O)c2ccc(F)cc2)CC1`, the inhibition is -1.4% (inactive). With `CN(C)C(N)=NCCC[C@H](N)C(=O)O` the figure was 0.3% (active); with `Fc1ccc([C@@H]2CCNC[C@H]2COc2ccc3c(c2)OCO3)cc1`, -0.5% (inactive); with `NCCCCNCCCN`, 1.5% (active). In the case of `COc1ccc2c(c1)c(CC(=O)O)c(C)n2C(=O)c1ccc(Cl)cc1` it was 4.9% (active).

Turning to `NC(=Nc1ccccc1)NC(=O)c1nc(Cl)c(N)nc1N`, the inhibition is -0.3% (inactive).

For `NC(N)=NCCCCN=C(N)N`, the inhibition was 7.2% (active). In the case of `CC(N=C(NC#N)Nc1ccncc1)C(C)(C)C` (centres undefined) it was 4.4% (active); in that of `C#CCN(C)CCCOc1ccc(Cl)cc1Cl`, -1.5% (inactive); in that of `O=C1NC(=O)/C(=C/c2ccc(-c3ccc(F)cc3O)o2)S1`, 27.2% (active). In the case of `CN(C)CCCN1c2ccccc2CCc2ccccc21` it was 11.1% (active). On to `N[C@@H](CCCC(=O)O)C(=O)O`, for which the inhibition is 6.7% (active). As to `Cc1ccc(S(=O)(=O)N[C@@H](Cc2ccccc2)C(=O)CCl)cc1`, the inhibition is -8.2% (inactive). `CCCCCCCC/C=C\CCCCCCCC(=O)NCc1ccc(O)c(OC)c1`: the inhibition was -4.3% (inactive).

As for `N#CC(=C(\N)Sc1ccccc1N)/C(C#N)=C(/N)Sc1ccccc1N`, the inhibition was 44.1% (active). With `O=C(Nc1ccccc1)c1cc([N+](=O)[O-])ccc1Cl` the figure was 1.2% (active).

Broadly, the inhibition is the drop in the measured response relative to a control, in per cent.
